Data on 14 compounds can be found in PubChem BioAssay.

Molecules are shown by their SMILES. Where “and” joins values, the source holds several entries; their conditions need not be identical. Equal entries are not always repeated. Calls of active or inactive are those of the source. Rule as the data show it, unless noted: active = parasite load remaining mostly below about 12% (no sharp cut-off); inactive = mostly above about 10%.

A short description of test [1]: P. berghei load reduction in hepatocytes – cell-based, HepG2, luciferase luminescence, HepG2 viability, primary screen (AID 624349).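 Also: 100% = mean of DMSO negative control wells on the same plate.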 The settings on record: P. berghei liver stage in HepG2, luciferase luminescence, concentration not given here; parasite load remaining: stronger effect = lower value; viability: measured here: HepG2 viability without parasites.
The nature of test [2]: EMT-state selective cytotoxicity in co-culture – imaging, PC-3E GFP, TEM4-18 mCherry, primary screen (AID 1345086;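 active = compounds killing one labelled cell type while sparing the other, by normalised counts and ratio limits, not self-fluorescent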;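 as to all read-outs here: cells exposed to compound for 72 h before imaging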;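 as to red/green cell ratio (normalised): normalised mesenchymal count divided by normalised epithelial count so high means epithelial killing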). The settings on record: PC-3E GFP / TEM4-18 mCherry co-culture, imaging cell counts, at 1 µM; for red/green cell ratio (normalised): actives lie on both sides, counts scaled to control wells, 1 = unselective.
Test [3] in a line: viability loss with induced miR-34 in A549 – imaging, A549 dox-inducible miR-34, nuclei and caspase counts, primary screen (AID 1347080;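 active = compounds whose cell count with miR-34 switched on is under 0.7 times the count with it off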). The settings on record: A549 miR-34 inducible, Hoechst nuclei count, 48 h.
Test [4] addresses NAD(+) hydrolase SARM1 (Homo sapiens) (UniProt Q6SZW1). The test is described as follows: blocking NAD cleavage by SARM1 SAM-TIR – cell lysate, NAD-Glo luminescence (AID 1508614;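 active = compound whose remaining NAD level is above about 45 nM, limit read from the data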;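 also: higher remaining NAD means stronger inhibition of SARM1 NADase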). The settings on record: SAM-TIR HEK293T lysate NADase, at 1 µM, stronger effect = higher value.
A short description of test [5]: compounds altering viability of human ES cells (AID 493140; call rule not given here;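 also: cells exposed to compounds for four days before counting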). The settings on record: human embryonic stem cell survival screen; stronger effect = higher value.
A short description of test [6]: MELAS cybrid and Rieske KO viability enhancers – cell-based, MELAS cybrids, Rieske KO mouse fibroblasts, CellTiter-Glo, primary screen (AID 1508586;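 active = mean z-score across replicates of 1.96 or higher in either the MELAS or the Rieske mutant cell line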;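 also: z relative to plate mean and SD of compound and empty wells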). The settings on record: low glucose. On the technique in general: ATP-based viability assays read luminescence as a measure of living cells.
Test [7] has as its target Mitogen-activated protein kinase 7 (Homo sapiens) (UniProt Q13164). Description: Gal4-ERK5 driven luciferase induction – cell-based, HTS, primary screen (AID 1508626;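 active = luciferase signal above three times the same-plate solvent-only control wells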;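 also: luciferase driven by Gal4-ERK5 fusion binding five Gal4 sites before minimal TATA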). The settings on record: HeLa Gal4-ERK5 transactivation, 18 h, at 5 µM, stronger effect = higher value.
A short description of test [8]: galactose survival enhancers in mitochondrial complex I cybrids – cell-based, galactose medium, ATP luminescence, primary screen (AID 1645843;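 active = z-score of at least 1.8 in each of two replicates, scored against plate mean and spread of sample wells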;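 also: positive z means more ATP and so rescue of galactose-driven cybrid death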). The settings on record: complex I mutant cybrid cells, 72 h, stronger effect = higher value.
[9] abbreviates: measured here: epithelial PC-3E GFP cell survival.
[10] abbreviates: measured here: mesenchymal TEM4-18 mCherry cell survival.
Setting [11] is: stronger effect = lower value, cell number ratio, induced over uninduced.
[12] abbreviates: measured here: relative caspase fold change +Dox/-Dox.
[13] abbreviates: measured here: total cells with miR-34 induction, stronger effect = lower value.
[14] abbreviates: measured here: total cells without miR-34 induction.

Sequence of NAD(+) hydrolase SARM1 (Homo sapiens) (Q6SZW1 whole entry, looked up): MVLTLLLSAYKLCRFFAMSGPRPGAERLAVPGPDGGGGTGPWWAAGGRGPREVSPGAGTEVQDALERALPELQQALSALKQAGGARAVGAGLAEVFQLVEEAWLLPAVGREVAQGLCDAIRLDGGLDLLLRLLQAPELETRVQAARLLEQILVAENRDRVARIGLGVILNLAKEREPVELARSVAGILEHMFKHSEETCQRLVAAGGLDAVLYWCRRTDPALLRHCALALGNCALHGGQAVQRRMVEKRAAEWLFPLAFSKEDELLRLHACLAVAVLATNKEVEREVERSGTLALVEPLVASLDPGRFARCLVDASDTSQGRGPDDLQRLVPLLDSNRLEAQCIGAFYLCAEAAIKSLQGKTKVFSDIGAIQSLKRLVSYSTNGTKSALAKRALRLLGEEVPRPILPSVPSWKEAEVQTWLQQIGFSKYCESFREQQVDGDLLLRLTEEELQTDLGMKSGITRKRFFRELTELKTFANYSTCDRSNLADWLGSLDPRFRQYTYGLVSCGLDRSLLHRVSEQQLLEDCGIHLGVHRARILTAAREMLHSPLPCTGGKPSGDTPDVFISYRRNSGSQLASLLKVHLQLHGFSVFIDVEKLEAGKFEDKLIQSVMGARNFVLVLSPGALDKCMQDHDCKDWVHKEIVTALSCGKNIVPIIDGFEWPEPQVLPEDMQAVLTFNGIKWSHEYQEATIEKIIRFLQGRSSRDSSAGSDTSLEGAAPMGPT
Sequence of Mitogen-activated protein kinase 7 (Homo sapiens) (Q13164 whole entry, looked up, the tested form may be a part): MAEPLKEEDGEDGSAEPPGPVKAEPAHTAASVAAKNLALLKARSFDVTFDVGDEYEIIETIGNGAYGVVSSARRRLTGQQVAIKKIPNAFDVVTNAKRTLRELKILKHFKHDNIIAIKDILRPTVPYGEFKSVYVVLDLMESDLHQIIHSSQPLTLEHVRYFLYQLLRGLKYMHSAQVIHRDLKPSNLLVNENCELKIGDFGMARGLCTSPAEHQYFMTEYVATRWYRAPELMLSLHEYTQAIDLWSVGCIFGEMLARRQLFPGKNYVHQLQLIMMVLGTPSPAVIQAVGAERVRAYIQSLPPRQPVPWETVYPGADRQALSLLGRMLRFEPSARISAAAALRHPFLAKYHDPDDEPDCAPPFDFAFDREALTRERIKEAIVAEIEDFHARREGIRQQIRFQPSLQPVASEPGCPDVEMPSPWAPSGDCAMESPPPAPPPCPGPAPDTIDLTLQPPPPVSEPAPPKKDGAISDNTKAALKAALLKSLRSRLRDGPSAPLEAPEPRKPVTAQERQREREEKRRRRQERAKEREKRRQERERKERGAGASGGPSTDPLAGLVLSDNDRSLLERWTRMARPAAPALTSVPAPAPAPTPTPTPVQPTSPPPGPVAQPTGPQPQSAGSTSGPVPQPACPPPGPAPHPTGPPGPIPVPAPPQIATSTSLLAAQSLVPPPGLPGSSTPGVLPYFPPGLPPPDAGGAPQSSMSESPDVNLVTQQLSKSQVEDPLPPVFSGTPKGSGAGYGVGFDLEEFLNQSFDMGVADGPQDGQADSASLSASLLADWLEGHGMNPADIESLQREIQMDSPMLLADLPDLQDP

For `CC(=O)S[C@@H]1CC2=CC(=O)CC[C@]2(C)[C@H]2CC[C@@]3(C)[C@@H](CC[C@@]34CCC(=O)O4)C12` (stereo partly specified), the parasite load remaining in test [1] was 56.6% (inactive) and 46.1% (inactive). For the same compound, the viability in test [1] is 72.6% and 88.2%. Moreover, the red/green cell ratio (normalised) in test [2] was 1.24 (inactive). For the same compound, the normalised cell number was determined as 1 in test [2] (setting [9]) and 1.25 in test [2] (setting [10]). For the same compound, the fold change in test [3] (setting [11]) is 0.863 (inactive); in test [3] (setting [12]) it was 2.19. Also, the cell count was found to be 10200 in test [3] (setting [13]) and 11900 in test [3] (setting [14]).

With `CC(C)CCCC(C)[C@H]1CCC2C3CC=C4C[C@@H](O)CC[C@]4(C)C3CC[C@@]21C` (stereo partly specified), in test [1], the parasite load remaining is 39.9% (inactive). The viability in test [1] is 101%. In addition, the red/green cell ratio (normalised) in test [2] is 1.04 (inactive). The normalised cell number in test [2] (setting [9]) was determined as 1.14; in test [2] (setting [10]) it was 1.19. Moreover, the values for the fold change in test [3] (setting [11]) and in test [3] (setting [12]) were 0.96 (inactive) and 2.49, respectively. Also, the figures for the cell count in test [3] (setting [13]) and in test [3] (setting [14]) were 12300 and 12900, respectively.

As to `CC(C)(O/N=C(\C(=O)N[C@@H]1C(=O)N2C(C(=O)[O-])=C(C[n+]3ccccc3)CSC12)c1csc(N)n1)C(=O)O` (stereo partly specified), in test [1], the parasite load remaining is 57.9% (inactive). Moreover, the viability in test [1] amounted to 101%. Besides, the red/green cell ratio (normalised) in test [2] is 0.74 (inactive). Besides, the normalised cell number was 1.28 in test [2] (setting [9]) and 0.94 in test [2] (setting [10]). Besides, the results for the fold change in test [3] (setting [11]) and in test [3] (setting [12]) were 0.922 (inactive) and 3.92, respectively. Besides, the cell count in test [3] (setting [13]) was 12200; in test [3] (setting [14]), 13200.

On to `CCC(C)C(=O)O[C@H]1C[C@H](O)C=C2C=C[C@H](C)[C@H](CC[C@@H](O)C[C@@H](O)CC(=O)O)C21` (stereo partly specified), for which, in test [1], the parasite load remaining is 152% (inactive) and 58.6% (inactive). In addition, in test [1], the viability is 84.1% and 191%. Also, the red/green cell ratio (normalised) in test [2] was 0.96 (inactive). Moreover, the normalised cell number in test [2] (setting [9]) was determined as 1.19; in test [2] (setting [10]) it was 1.14. Moreover, the figures for the fold change in test [3] (setting [11]) and in test [3] (setting [12]) were 0.861 (inactive) and 5.53, respectively. The cell count was 11700 in test [3] (setting [13]) and 13500 in test [3] (setting [14]).

Regarding `CC(C)(Oc1ccc(C(=O)c2ccc(Cl)cc2)cc1)C(=O)O`, in test [2], the red/green cell ratio (normalised) is 1.11 (inactive). Also, the normalised cell number worked out at 1.09 in test [2] (setting [9]) and 1.21 in test [2] (setting [10]). The remaining NAD in test [4] was 10 nM (inactive).

As for `CCCCCCCCCCC[C@@H](C[C@H]1OC(=O)[C@H]1CCCCCC)OC(=O)[C@@H](CC(C)C)NC=O`, the parasite load remaining in test [1] is 118% (inactive) and 62.8% (inactive). Moreover, the viability in test [1] was 86.3% and 114%. Moreover, in test [2], the red/green cell ratio (normalised) is 1.11 (inactive). Moreover, the normalised cell number in test [2] (setting [9]) is 0.96; in test [2] (setting [10]), 1.07. In addition, the fold change was 0.887 (inactive) in test [3] (setting [11]) and 2 in test [3] (setting [12]). Also, the cell count amounted to 11500 in test [3] (setting [13]) and 13000 in test [3] (setting [14]).

As to `COc1cc([C@@H]2c3cc4c(cc3C(O[C@@H]3O[C@@H]5CO[C@@H](c6cccs6)OC5[C@H](O)[C@H]3O)C3COC(=O)[C@@H]32)OCO4)cc(OC)c1O` (stereo partly specified), in test [1], the parasite load remaining is 111% (inactive) and 83.3% (inactive). Moreover, the viability in test [1] was 75.6% and 112%. Further, the red/green cell ratio (normalised) in test [2] was 1.33 (inactive). Besides, the normalised cell number in test [2] (setting [9]) was 0.27; in test [2] (setting [10]), 0.36. Also, the fold change in test [3] (setting [11]) is 0.795 (inactive); in test [3] (setting [12]) it was 3.39. In addition, the cell count in test [3] (setting [13]) stood at 3270; in test [3] (setting [14]) it was 4110.

For the compound `CC(C)(C)NC(=O)[C@H]1CCC2C3CCC4NC(=O)C=C[C@]4(C)C3CC[C@@]21C` (stereo partly specified), the parasite load remaining in test [1] is 30.5% (inactive). The viability in test [1] amounted to 97.9%. In addition, the red/green cell ratio (normalised) in test [2] is 1.12 (inactive). The normalised cell number in test [2] (setting [9]) was 0.62; in test [2] (setting [10]) it was 0.69. Further, the fold change was 0.895 (inactive) in test [3] (setting [11]) and 2.7 in test [3] (setting [12]). Besides, the cell count in test [3] (setting [13]) came out at 11000; in test [3] (setting [14]), 12300.

In the case of `CS(=O)(=O)c1ccc(C(O)[C@H](CF)NC(=O)C(Cl)Cl)cc1` (stereo partly specified), in test [1], the parasite load remaining was 50.1% (inactive). The viability in test [1] turned out to be 102%. In addition, in test [2], the red/green cell ratio (normalised) is 0.78 (inactive). Further, the normalised cell number amounted to 0.91 in test [2] (setting [9]) and 0.71 in test [2] (setting [10]). Further, the figures for the fold change in test [3] (setting [11]) and in test [3] (setting [12]) were 0.945 (inactive) and 2.12, respectively. The cell count in test [3] (setting [13]) is 10700; in test [3] (setting [14]), 11400.

Consider `C=C(NC(=O)C(=C)NC(=O)c1csc(C2=NC3c4csc(n4)C4NC(=O)c5csc(n5)C(C(C)(O)C(C)O)NC(=O)C5CSC(=N5)C(=CC)NC(=O)C(C(C)O)NC(=O)c5csc(n5)C3(CC2)NC(=O)C(C)NC(=O)C(=C)NC(=O)C(C)NC(=O)C(C(C)CC)NC2C=Cc3c(C(C)O)cc(nc3C2O)C(=O)OC4C)n1)C(N)=O` (stereo unspecified), for which the parasite load remaining in test [1] is 64.9% (inactive) and 23.2% (inactive). In addition, the viability in test [1] is 75.8% and 108%. The red/green cell ratio (normalised) in test [2] was 0.94 (inactive). The normalised cell number in test [2] (setting [9]) amounted to 0.8; in test [2] (setting [10]), 0.75. The fold change was 0.829 (inactive) in test [3] (setting [11]) and 1.94 in test [3] (setting [12]). Also, the cell count was 9190 in test [3] (setting [13]) and 11100 in test [3] (setting [14]).

As for `CC(CCC(=O)O)[C@H]1CCC2C3C(=O)C[C@@H]4CC(=O)CC[C@]4(C)C3CC(=O)[C@@]21C` (stereo partly specified), the parasite load remaining in test [1] was 50.2% (inactive). Further, the viability in test [1] was determined as 81.3%. Besides, in test [2], the red/green cell ratio (normalised) is 1.13 (inactive). Also, the normalised cell number in test [2] (setting [9]) turned out to be 0.93; in test [2] (setting [10]), 1.05. Also, the fold change in test [3] (setting [11]) is 0.923 (inactive); in test [3] (setting [12]), 1.77. The cell count in test [3] (setting [13]) is 11900; in test [3] (setting [14]), 12900.

For `CN(Cc1cnc2nc(N)nc(N)c2n1)c1ccc(C(=O)NC(CCC(=O)O)C(=O)O)cc1` (stereo unspecified), the survival in test [5] was 10.7 (inactive). Besides, the red/green cell ratio (normalised) in test [2] is 0.89 (inactive). Moreover, the normalised cell number in test [2] (setting [9]) is 1.15; in test [2] (setting [10]), 1.02. The z-score in test [6] (MELAS cybrid survival, CellTiter-Glo 48 h, stronger effect = higher value) was -0.53 (inactive) and 1.15 (inactive); in test [6] (Rieske KO mouse fibroblast survival, CellTiter-Glo 72 h), 0.183 and -0.283; in test [8] it was -1.2 (inactive). Further, the remaining NAD in test [4] is 10 nM (inactive). For the same compound, the luciferase signal in test [7] is 32 AU (inactive).

Consider `CCC(=O)OCC(=O)[C@@]1(OC(=O)CC)[C@@H](C)CC2C3CCC4=CC(=O)C=C[C@]4(C)C3(F)[C@@H](O)C[C@@]21C` (stereo partly specified), for which the parasite load remaining in test [1] is 25.9% (inactive). In test [1], the viability turned out to be 83.8%. Moreover, the red/green cell ratio (normalised) in test [2] is 1.32 (inactive). The results for the normalised cell number in test [2] (setting [9]) and in test [2] (setting [10]) were 1.03 and 1.37, respectively. Also, the fold change in test [3] (setting [11]) is 0.918 (inactive); in test [3] (setting [12]) it was 2.62. Moreover, the cell count in test [3] (setting [13]) worked out at 7780; in test [3] (setting [14]), 8480.

As for `CC(=O)O[C@]1(C(C)=O)CCC2C3C=C(C)C4=CC(=O)CCC4(C)C3CCC21C` (stereo partly specified), the parasite load remaining in test [1] is 94.3% (inactive) and 19.1% (inactive). In test [1], the viability was 74.8% and 83.8%. The red/green cell ratio (normalised) in test [2] was 0.94 (inactive). For the same compound, the normalised cell number in test [2] (setting [9]) was determined as 1.18; in test [2] (setting [10]), 1.11. Further, the fold change in test [3] (setting [11]) was 0.897 (inactive); in test [3] (setting [12]), 2.81. In addition, the figures for the cell count in test [3] (setting [13]) and in test [3] (setting [14]) were 9250 and 10300, respectively.

A word on the viability: it is a read-out of living cells in per cent, often relative to untreated cells.
